The sample as a whole holds a higher share of the strongest signals than the screen did.
Columns and labels:
Assay in all cases: glycan array binding signal (z-score within array); higher = stronger binding
Details in all cases: glycan notation: IUPAC condensed, linker removed
[1] = biological target: Fuc(a1-2)Gal(b1-4)GlcNAc(b1-2)Man(a1-3)[Fuc(a1-2)Gal(b1-4)GlcNAc(b1-2)Man(a1-6)]Man(b1-4)GlcNAc(b1-4)GlcNAc
Summary of the method: (§1)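 The binding signal is a Z-score computed within each array and averaged over linkers. Arrays of the same protein sequence at different concentrations or buffers were also averaged together. Data originate from 3228 arrays in the Consortium for Functional Glycomics database, kept only where the protein sequence was available.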

[2] = biological target: Fuc(a1-2)Gal(b1-4)[Fuc(a1-3)]GlcNAc(b1-2)Man(a1-3)[Fuc(a1-2)Gal(b1-4)[Fuc(a1-3)]GlcNAc(b1-2)Man(a1-6)]Man(b1-4)GlcNAc(b1-4)GlcNAc
Summary of the method: as §1

Fuc(a1-2)[Gal(a1-3)]Gal = biological target: Fuc(a1-2)[Gal(a1-3)]Gal
Summary of the method: as §1

[3] = biological target: Fuc(a1-2)[Gal(a1-3)]Gal(b1-4)GlcNAc(b1-2)Man(a1-3)[Fuc(a1-2)[Gal(a1-3)]Gal(b1-4)GlcNAc(b1-2)Man(a1-6)]Man(b1-4)GlcNAc(b1-4)GlcNAc
Summary of the method: as §1

[4] = biological target: Fuc(a1-2)[GalNAc(a1-3)]Gal(b1-4)GlcNAc(b1-2)Man(a1-3)[GalNAc(a1-3)[Fuc(a1-2)]Gal(b1-4)GlcNAc(b1-2)Man(a1-6)]Man(b1-4)GlcNAc(b1-4)GlcNAc
Summary of the method: as §1

[5] = biological target: Fuc(a1-2)[GalNAc(a1-3)]Gal(b1-4)GlcNAc(b1-3)Gal(b1-4)GlcNAc
Summary of the method: as §1

[6] = biological target: Fuc(a1-3)[Gal(b1-4)]GlcNAc(b1-2)Man(a1-6)[Gal(b1-4)GlcNAc(b1-2)Man(a1-3)]Man(b1-4)GlcNAc(b1-4)GlcNAc
Summary of the method: as §1

[7] = biological target: Fuc(a1-3)[Gal(b1-4)]GlcNAc6S
Summary of the method: as §1

[8] = biological target: Fuc(a1-3)[Gal3S(b1-4)]GlcNAc
Summary of the method: as §1

[9] = biological target: Gal(a1-3)Gal(b1-4)[Fuc(a1-3)]GlcNAc(b1-2)Man(a1-3)[Gal(a1-3)Gal(b1-4)[Fuc(a1-3)]GlcNAc(b1-2)Man(a1-6)]Man(b1-4)GlcNAc(b1-4)GlcNAc
Summary of the method: as §1

Gal(a1-4)Gal(b1-4)GlcNAc = biological target: Gal(a1-4)Gal(b1-4)GlcNAc
Summary of the method: as §1

Gal(b1-2)Gal = biological target: Gal(b1-2)Gal
Summary of the method: as §1

[10] = biological target: Gal(b1-3)GlcNAc(b1-2)Man(a1-3)[Gal(b1-3)GlcNAc(b1-2)Man(a1-6)]Man(b1-4)GlcNAc(b1-4)GlcNAc
Summary of the method: as §1

[11] = biological target: Gal(b1-3)[Neu5Ac(b2-6)]GalNAc
Summary of the method: as §1

[12] = biological target: Gal(b1-4)GalNAc(a1-3)[Fuc(a1-2)]Gal(b1-4)GlcNAc
Summary of the method: as §1

GlcA(b1-6)Gal = biological target: GlcA(b1-6)Gal
Summary of the method: as §1

[13] = biological target: GlcNAc(a1-4)Gal(b1-4)GlcNAc(b1-3)Gal(b1-4)[Fuc(a1-3)]GlcNAc(b1-3)Gal(b1-4)[Fuc(a1-3)]GlcNAc
Summary of the method: as §1

[14] = biological target: Neu5Ac(a2-3)Gal(b1-3)GalNAc
Summary of the method: as §1

[15] = biological target: Neu5Ac(a2-3)Gal(b1-3)GalNAc6S
Summary of the method: as §1

[16] = biological target: Neu5Ac(a2-3)Gal(b1-3)GlcNAc
Summary of the method: as §1

[17] = biological target: Neu5Ac(a2-3)Gal(b1-3)GlcNAc6S
Summary of the method: as §1

[18] = biological target: Neu5Ac(a2-3)Gal(b1-3)[Fuc(a1-4)]GlcNAc(b1-3)Gal(b1-4)[Fuc(a1-3)]GlcNAc
Summary of the method: as §1

[19] = biological target: Neu5Ac(a2-3)Gal(b1-4)GlcNAc(b1-3)Gal(b1-4)GlcNAc(b1-3)Gal(b1-4)GlcNAc
Summary of the method: as §1

[20] = biological target: Neu5Ac(a2-3)Gal(b1-4)[Fuc(a1-3)]GlcNAc(b1-6)[Gal(b1-3)]GalNAc
Summary of the method: as §1

[21] = biological target: Neu5Ac(a2-3)Gal(b1-4)[Fuc(a1-3)]GlcNAc(b1-6)[Neu5Ac(a2-3)Gal(b1-3)]GalNAc
Summary of the method: as §1

Neu5Ac(a2-3)GalNAc = biological target: Neu5Ac(a2-3)GalNAc
Summary of the method: as §1

[22] = biological target: Neu5Ac(a2-6)Gal(b1-4)GlcNAc(b1-2)Man(a1-3)Man(b1-4)GlcNAc(b1-4)GlcNAc
Summary of the method: as §1

[23] = biological target: Neu5Ac(a2-6)Gal(b1-4)GlcNAc6S
Summary of the method: as §1

[24] = biological target: Neu5Ac(b2-6)Gal(b1-4)GlcNAc
Summary of the method: as §1

Neu5Gc(a2-3)Gal(b1-4)Glc = biological target: Neu5Gc(a2-3)Gal(b1-4)Glc
Summary of the method: as §1

Neu5Gc(a2-6)GalNAc = biological target: Neu5Gc(a2-6)GalNAc
Summary of the method: as §1

B1: Neuropilin-1 (Rattus norvegicus), Q9QWJ9 (protein)
chain: MERGLPLLCATLALALALAGAFRSDKCGGTIKIENPGYLTSPGYPHSYHPSEKCEWLIQAPEPYQRIMINFNPHFDLEDRDCKYDYVEVIDGENEGGRLWGKFCGKIAPSPVVSSGPFLFIKFVSDYETHGAGFSIRYEIFKRGPECSQNYTAPTGVIKSPGFPEKYPNSLECTYIIFAPKMSEIILEFESFDLEQDSNPPGGVFCRYDRLEIWDGFPEVGPHIGRYCGQKTPGRIRSSSGILSMVFYTDSAIAKEGFSANYSVLQSSISEDFKCMEALGMESGEIHSDQITASSQYGTNWSVERSRLNYPENGWTPGEDSYREWIQVDLGLLRFVTAVGTQGAISKETKKKYYVKTYRVDISSNGEDWITLKEGNKAIIFQGNTNPTDVVFGVFPKPLITRFVRIKPASWETGISMRFEVYGCKITDYPCSGMLGMVSGLISDSQITASNQGDRNWMPENIRLVTSRTGWALPPSPHPYINEWLQVDLGDEKIVRGVIIQGGKHRENKVFMRKFKIAYSNNGSDWKMIMDDSKRKAKSFEGNNNYDTPELRAFTPLSTRFIRIYPERATHSGLGLRMELLGCEVEVPTAGPTTPNGNPVDECDDDQANCHSGTGDDFQLTGGTTVLATEKPTIIDSTIQSEFPTYGFNCEFGWGSHKTFCHWEHDSHAQLRWRVLTSKTGPIQDHTGDGNFIYSQADENQKGKVARLVSPVVYSQSSAHCMTFWYHMSGSHVGTLRVKLHYQKPEEYDQLVWMVVGHQGDHWKEGRVLLHKSLKLYQVIFEGEIGKGNLGGIAVDDISINNHIPQEDCAKPTDLDKKNTEIKIDETGSTPGYEEGKGDKNISRKPGNVLKTLDPILITIIAMSALGVLLGAVCGVVLYCACWHNGMSERNLSALENYNFELVDGVKLKKDKLNPQSNYSEA
glycan array binding signal (z-score) [1]: 7.46
glycan array binding signal (z-score) [2]: 2.97
glycan array binding signal (z-score) (Fuc(a1-2)[Gal(a1-3)]Gal): -0.352
glycan array binding signal (z-score) [3]: 7.21
glycan array binding signal (z-score) [4]: 5.38
glycan array binding signal (z-score) [5]: -0.035
glycan array binding signal (z-score) [6]: -0.363
glycan array binding signal (z-score) [7]: 0.233
glycan array binding signal (z-score) [8]: -0.201
glycan array binding signal (z-score) [9]: 4.58
glycan array binding signal (z-score) (Gal(a1-4)Gal(b1-4)GlcNAc): -0.229
glycan array binding signal (z-score) (Gal(b1-2)Gal): -0.273
glycan array binding signal (z-score) [10]: -0.258
glycan array binding signal (z-score) [11]: -0.235
glycan array binding signal (z-score) [12]: 0.018
glycan array binding signal (z-score) (GlcA(b1-6)Gal): -0.148
glycan array binding signal (z-score) [13]: 2.61
glycan array binding signal (z-score) [14]: -0.323
glycan array binding signal (z-score) [15]: -0.301
glycan array binding signal (z-score) [16]: -0.274
glycan array binding signal (z-score) [17]: -0.371
glycan array binding signal (z-score) [18]: 0.102
glycan array binding signal (z-score) [19]: -0.331
glycan array binding signal (z-score) [20]: 8.12
glycan array binding signal (z-score) [21]: 4.25
glycan array binding signal (z-score) (Neu5Ac(a2-3)GalNAc): -0.28
glycan array binding signal (z-score) [22]: -0.309
glycan array binding signal (z-score) [23]: -0.311
glycan array binding signal (z-score) [24]: -0.253
glycan array binding signal (z-score) (Neu5Gc(a2-3)Gal(b1-4)Glc): -0.189
glycan array binding signal (z-score) (Neu5Gc(a2-6)GalNAc): -0.331

Reference: the supplement of paper PMC8728848
